Experiment [1] is described as follows: ATG_CMV_CIS: Attagene CIS-FACTORIAL HepG2 Assay for human CMV (Internal Marker) (AID 2282928).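 Note: endpoint acts as a background internal control marker rather than a target.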 The note with it: HepG2 CMV promoter reporter, transcription factor profiling; actives raise or lower the signal. The method, boiled down:
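After transient transfection of HepG2 with reporter transcription units driven by cis-regulatory promoters, cells receive test chemical for 24 h. Labeled reporter amplicons, digested with HpaI, are sized and quantified by capillary electrophoresis against DMSO.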

Experiment [2] is described as follows: ATG_M_32_CIS: Attagene CIS-FACTORIAL HepG2 Assay for M32 Transcription Factor (Internal Marker) (AID 2282949).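 Note: background control marker of the multiplexed CIS panel rather than a real target.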 As to conditions: HepG2 Attagene cis-factorial M32 reporter, mRNA; actives raise or lower the signal. The method, boiled down: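 Internal background marker read-out: RT-PCR/capillary electrophoresis fluorescence of reporter transcripts from transiently transfected HepG2 cells after 24 h chemical exposure. Activity fitted bidirectionally relative to DMSO negative control.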

In experiment [3] the target is Hepatocyte nuclear factor 6 (Homo sapiens) (UniProt Q9UBC0). Description: ATG_HNF6_CIS: Attagene CIS-FACTORIAL HepG2 Assay for human Hepatocyte Nuclear Factor 6 (HNF6) (AID 2282952). As to conditions: HepG2 Attagene cis-factorial HNF6 reporter transcription; actives raise or lower the signal. The method, boiled down: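 Cells are HepG2 carrying transiently transfected cis-promoter reporter units. Treatment lasts 24 h, after which reporter transcripts are reverse-transcribed, amplified, FAM-labelled and sized by capillary electrophoresis. DMSO serves as baseline.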

Experiment [4] concerns the target Heat shock factor protein 1 (Homo sapiens) (UniProt Q00613). The experiment can be described thus: ATG_HSE_CIS: Attagene CIS-FACTORIAL HepG2 Assay for human Heat Shock Transcription Factor 1 (HSE) (AID 2282953). The note with it: HepG2 HSE cis-reporter, Attagene RNA transcription; actives raise or lower the signal. In short, it runs like this: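 HepG2, transient MRTU transfection, cis-promoter reporters (endogenous TF activity). 24 h compound. RNA → oligo(dT) RT → PCR → 6-FAM primer extension → HpaI cut → CE. Bidirectional fit vs DMSO.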

Experiment [5] in a line: ATG_RORE_CIS: Attagene CIS-FACTORIAL HepG2 Assay for human RAR-related Orphan Receptor Element (RORE) (AID 2282959). The note with it: HepG2 Attagene cis-factorial RORE reporter, mRNA; actives raise or lower the signal. In short, it runs like this: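 HepG2 cells carrying transiently transfected cis-regulated reporter units; RORE-driven reporter mRNA quantified 24 h post-dosing by RT-PCR, 6-FAM primer extension, HpaI digestion and capillary electrophoresis. Bidirectional fit versus DMSO.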

Experiment [6] can be described thus: ATG_TCF_b_cat_CIS: Attagene CIS-FACTORIAL HepG2 Assay for human T-Cell-Factor with beta-catenin (TCF/b-cat) (AID 2282965). As to conditions: HepG2 TCF/beta-catenin cis-reporter transcription, actives raise or lower the signal. In short, it runs like this:
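Cells of the HepG2 line carry transiently transfected reporter units whose promoters respond to endogenous factors. Twenty-four hours post-dosing, reporter mRNA induction is measured by fluorescent RT-PCR and capillary electrophoresis, with DMSO as baseline.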

Experiment [7] in a line: ATG_TAL_CIS: Attagene CIS-FACTORIAL HepG2 Assay for human TAL Basal Promoter (AID 2282966).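 Note: background control endpoint measuring basal TAL promoter reporter mRNA not a specific factor.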 The note with it: HepG2 Attagene cis-factorial TAL promoter reporter; actives raise or lower the signal. The method, boiled down:
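Steps: transfect HepG2 with multiple reporter transcription units; dose 24 h; isolate RNA, reverse-transcribe, PCR-amplify, label with 6-FAM, digest with HpaI; resolve by capillary electrophoresis. Bidirectional fitting against DMSO baseline.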

Experiment [8] can be described thus: ATG_TGFb_CIS: Attagene CIS-FACTORIAL HepG2 Assay for human Transforming Growth Factor (TGF) (AID 2282967). As to conditions: HepG2 Attagene CIS TGFb reporter, mRNA transcription; actives raise or lower the signal. The method, boiled down:
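Transient MRTU transfection of HepG2 (FuGene 6). Dose 24 h. TriZol RNA, oligo(dT) RT, PCR, 6-FAM primer extension, HpaI cut, CE. Bidirectional fit, DMSO = baseline.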

Experiment [9] in a line: ATG_VDRE_CIS: Attagene CIS-FACTORIAL HepG2 Assay for human Vitamin D Receptor Element (VDRE) (AID 2282968). As to conditions: HepG2 VDRE cis-reporter transcription, actives raise or lower the signal. In short, it runs like this: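 Cell-based multiplexed reporter format in human liver HepG2 cells, 24 h post-dose. Fluorescence from capillary electrophoresis of reporter cDNA gives the signal, with DMSO as negative control and baseline.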

In experiment [10] the target is X-box-binding protein 1 (Homo sapiens) (UniProt P17861). The experiment can be described thus: ATG_Xbp1_CIS: Attagene CIS-FACTORIAL HepG2 Assay for human X-box Binding Protein 1 (XBP1) (AID 2282972). The note with it: HepG2 XBP1 cis-element reporter, Attagene multiplex; actives raise or lower the signal. In short, it runs like this:
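Fluorescence-labelled cDNA fragments from reporter transcripts, separated by capillary electrophoresis, give the signal. Source: HepG2 cells transfected with promoter-driven reporter units, harvested 24 h post-dose. DMSO served as reference for bidirectional curve fitting.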

The target in experiment [11] is Transcriptional activator Myb (Homo sapiens) (UniProt P10242). The experiment can be described thus: ATG_Myb_CIS: Attagene CIS-FACTORIAL HepG2 Assay for human Myeloblastosis (Myb) Proto-Oncogene Transcription Factor (AID 2282986). As to conditions: HepG2 Attagene CIS-FACTORIAL Myb reporter transcription; actives raise or lower the signal. In short, it runs like this: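 Transiently transfected HepG2 cells carrying a multiplexed cis-promoter reporter set report endogenous Myb activity after 24 h compound exposure. Reporter mRNA is read by RT-PCR with capillary electrophoresis of fluorescent products, fitted bidirectionally against DMSO.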

Experiment [12] deals with Nuclear respiratory factor 1 (Homo sapiens) (UniProt Q16656). The experiment can be described thus: ATG_NRF1_CIS: Attagene CIS-FACTORIAL HepG2 Assay for human Nuclear Respiratory Factor 1 (NRF1) Orphan Gene (AID 2282987). As to conditions: HepG2 NRF1 cis-element reporter, Attagene multiplex; actives raise or lower the signal. In short, it runs like this:
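HepG2 cells transiently transfected with multiple cis-regulated reporter units, exposed 24 h. Reporter mRNAs measured by RT-PCR, fluorescent labelling, HpaI digestion and capillary electrophoresis; bidirectional fitting against DMSO.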

The target in experiment [13] is Myc proto-oncogene protein (Homo sapiens) (UniProt P01106). The experiment can be described thus: ATG_Myc_CIS: Attagene CIS-FACTORIAL HepG2 Assay for human Myelocytomatosis (Myc) Proto-Oncogene Transcription Factor (AID 2282990). The note with it: HepG2, Attagene cis-reporter transcription factor activity; actives raise or lower the signal. The method, boiled down:
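Fluorescence intensity of reporter-specific cDNA fragments, separated by capillary electrophoresis, gives the signal. Transfected HepG2 cells carrying cis-promoter reporter constructs are incubated with compound for 24 h; DMSO serves as baseline.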

A short description of experiment [14]: ATG_NF_kB_CIS: Attagene CIS-FACTORIAL HepG2 Assay for human Nuclear Factor Kappa B (NF-kB) (AID 2282991). The note with it: HepG2 Attagene cis-factorial NF-kB reporter mRNA; actives raise or lower the signal. The method, boiled down:
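HepG2 cells transfected with cis-promoter-driven reporter units, so endogenous transcription factor activity is measured. Reporter mRNA quantified 24 h after dosing by RT-PCR and capillary electrophoresis, with bidirectional fitting against DMSO.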

Experiment [15] can be described thus: ATG_NRF2_ARE_CIS: Attagene CIS-FACTORIAL HepG2 Assay for human Nuclear Factor Erythroid 2 Related Factor 2 (NFR2) response to Antioxidant Response Elements (ARE) (AID 2282992). As to conditions: HepG2 Attagene ARE/NRF2 reporter, transcription factor activity; actives raise or lower the signal. The method, boiled down:
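Multiplexed reporter mRNA profiling in HepG2 after a 24 h chemical exposure. Curves fitted in both directions relative to DMSO negative control.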

Experiment [16] can be described thus: ATG_Oct_MLP_CIS: Attagene CIS-FACTORIAL HepG2 Assay for human Octamer-Binding Transcription Factor (Oct) (AID 2282993). The note with it: HepG2 Attagene cis-factorial Oct reporter, mRNA; actives raise or lower the signal. In short, it runs like this:
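Transient MRTU transfection of HepG2 → 24 h compound treatment → RNA isolation, reverse transcription, PCR → 6-FAM primer extension, HpaI digest → capillary electrophoresis. Activity fitted both directions against DMSO.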

Experiment [17] has as its target Cellular tumor antigen p53 (Homo sapiens) (UniProt P04637). The experiment can be described thus: ATG_p53_CIS: Attagene CIS-FACTORIAL HepG2 Assay for human p53 Transcription Factor (AID 2282994). As to conditions: HepG2 p53 cis-element reporter, Attagene mRNA; actives raise or lower the signal. The method, boiled down: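 Multiplexed reporter mRNA assay in human HepG2 liver cells; cis-regulated units report endogenous factor activity. Values come from bidirectional curve fitting against DMSO negative control after 24 h treatment.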

Experiment [18] is described as follows: ATG_ISRE_CIS: Attagene CIS-FACTORIAL HepG2 Assay for human Interferon Regulatory Factor 1 (IRF1) binding to an Interferon-Stimulated Response Element (ISRE) (AID 2282948). As to conditions: HepG2 ISRE cis-reporter (Attagene), mRNA transcription readout; actives raise or lower the signal. In short, it runs like this: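 Cell-based cis-reporter assay; HepG2; 24 h exposure; reporter mRNA by RT-PCR plus capillary electrophoresis fluorescence; activity in either direction scored relative to DMSO.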

Experiment [19] addresses Signal transducer and activator of transcription 3 (Homo sapiens) (UniProt P40763). Description: ATG_STAT3_CIS: Attagene CIS-FACTORIAL HepG2 Assay for human Signal Transducer and Activator of Transcription 3 (STAT3) (AID 2282963). The note with it: HepG2, Attagene cis-factorial STAT3 reporter transcription; actives raise or lower the signal. In short, it runs like this: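 Values derive from bidirectional fits relative to DMSO of reporter mRNA levels, measured by RT-PCR with capillary electrophoresis, in HepG2 cells carrying transiently transfected cis-regulated reporter units and exposed 24 h.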

The nature of experiment [20]: ATG_TA_CIS: Attagene CIS-FACTORIAL HepG2 Assay for human TA Basal Promoter (AID 2282964). As to conditions: HepG2 Attagene CIS-factorial TA basal promoter reporter; actives raise or lower the signal. In short, it runs like this:
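Read-out: fluorescent reporter-transcript fragments resolved by capillary electrophoresis after RT-PCR and HpaI digestion. Source: HepG2 cells carrying transiently transfected multi-reporter cis constructs, treated 24 h. Endpoint fitted bidirectionally relative to DMSO.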

Activity calls are given as the source filed them. Rule for the calls: active = hit-call score of the fitted dose curve at least 0.9, where 1 is the maximum; inactive = score below 0.9.

Myc proto-oncogene protein (Homo sapiens), sequence (P01106 whole entry, looked up, the tested form may be a part): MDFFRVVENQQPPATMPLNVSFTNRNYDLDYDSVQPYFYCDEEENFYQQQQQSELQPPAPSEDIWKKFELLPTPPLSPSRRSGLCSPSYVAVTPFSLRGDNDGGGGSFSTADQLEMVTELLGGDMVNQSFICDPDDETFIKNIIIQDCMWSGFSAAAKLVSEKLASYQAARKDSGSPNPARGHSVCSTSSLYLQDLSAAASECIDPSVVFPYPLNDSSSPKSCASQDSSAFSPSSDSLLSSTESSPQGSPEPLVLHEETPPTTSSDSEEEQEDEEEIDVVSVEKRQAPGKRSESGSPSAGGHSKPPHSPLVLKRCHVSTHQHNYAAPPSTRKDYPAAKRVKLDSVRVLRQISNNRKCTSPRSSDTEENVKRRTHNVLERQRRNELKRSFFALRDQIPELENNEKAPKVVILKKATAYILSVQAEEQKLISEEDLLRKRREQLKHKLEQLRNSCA
Transcriptional activator Myb (Homo sapiens), sequence (P10242 whole entry, looked up): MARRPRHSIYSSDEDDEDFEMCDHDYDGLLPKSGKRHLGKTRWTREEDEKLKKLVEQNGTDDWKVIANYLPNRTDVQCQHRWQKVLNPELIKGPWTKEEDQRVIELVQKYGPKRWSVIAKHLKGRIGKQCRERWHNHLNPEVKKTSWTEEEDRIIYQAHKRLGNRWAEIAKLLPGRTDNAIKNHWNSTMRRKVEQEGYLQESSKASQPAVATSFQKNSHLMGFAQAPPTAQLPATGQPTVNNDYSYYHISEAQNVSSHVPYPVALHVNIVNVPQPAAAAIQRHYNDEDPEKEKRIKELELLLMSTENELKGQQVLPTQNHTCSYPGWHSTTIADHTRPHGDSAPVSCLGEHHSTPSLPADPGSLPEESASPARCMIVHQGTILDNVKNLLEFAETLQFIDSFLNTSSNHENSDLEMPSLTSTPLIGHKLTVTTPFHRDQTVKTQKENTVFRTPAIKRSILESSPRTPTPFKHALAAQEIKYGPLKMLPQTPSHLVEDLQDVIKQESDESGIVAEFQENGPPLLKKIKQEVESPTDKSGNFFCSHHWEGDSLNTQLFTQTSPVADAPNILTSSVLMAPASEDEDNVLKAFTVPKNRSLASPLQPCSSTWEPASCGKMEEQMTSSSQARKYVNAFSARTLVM
Hepatocyte nuclear factor 6 (Homo sapiens), sequence (Q9UBC0 whole entry, looked up): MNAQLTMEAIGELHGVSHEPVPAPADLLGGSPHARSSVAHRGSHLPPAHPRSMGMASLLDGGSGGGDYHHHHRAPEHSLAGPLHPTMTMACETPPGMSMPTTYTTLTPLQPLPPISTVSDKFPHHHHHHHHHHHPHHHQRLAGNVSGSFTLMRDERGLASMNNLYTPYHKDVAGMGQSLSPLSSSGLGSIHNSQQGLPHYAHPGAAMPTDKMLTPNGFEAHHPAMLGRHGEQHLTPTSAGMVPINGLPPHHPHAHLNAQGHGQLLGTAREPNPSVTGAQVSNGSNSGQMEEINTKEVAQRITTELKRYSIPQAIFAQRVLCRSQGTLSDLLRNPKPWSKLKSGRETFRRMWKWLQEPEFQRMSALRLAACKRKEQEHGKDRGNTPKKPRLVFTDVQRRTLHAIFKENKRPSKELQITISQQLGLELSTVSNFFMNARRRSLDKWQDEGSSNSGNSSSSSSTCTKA
Nuclear respiratory factor 1 (Homo sapiens), sequence (Q16656 whole entry, looked up): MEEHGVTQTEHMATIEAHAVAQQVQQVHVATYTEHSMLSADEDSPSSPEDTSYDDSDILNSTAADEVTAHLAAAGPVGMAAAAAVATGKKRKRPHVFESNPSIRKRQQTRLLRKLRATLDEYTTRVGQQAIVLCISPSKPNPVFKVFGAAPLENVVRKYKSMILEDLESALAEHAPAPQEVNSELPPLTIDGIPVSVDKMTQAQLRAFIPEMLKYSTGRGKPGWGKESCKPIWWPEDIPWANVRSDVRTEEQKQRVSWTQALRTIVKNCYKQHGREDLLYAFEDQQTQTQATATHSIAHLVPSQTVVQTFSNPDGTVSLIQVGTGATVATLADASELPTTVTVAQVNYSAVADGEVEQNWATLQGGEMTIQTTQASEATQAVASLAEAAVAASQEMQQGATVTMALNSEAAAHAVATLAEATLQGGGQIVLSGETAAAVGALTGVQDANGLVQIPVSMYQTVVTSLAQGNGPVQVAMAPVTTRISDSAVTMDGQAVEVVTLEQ
Cellular tumor antigen p53 (Homo sapiens), sequence (P04637 whole entry, looked up): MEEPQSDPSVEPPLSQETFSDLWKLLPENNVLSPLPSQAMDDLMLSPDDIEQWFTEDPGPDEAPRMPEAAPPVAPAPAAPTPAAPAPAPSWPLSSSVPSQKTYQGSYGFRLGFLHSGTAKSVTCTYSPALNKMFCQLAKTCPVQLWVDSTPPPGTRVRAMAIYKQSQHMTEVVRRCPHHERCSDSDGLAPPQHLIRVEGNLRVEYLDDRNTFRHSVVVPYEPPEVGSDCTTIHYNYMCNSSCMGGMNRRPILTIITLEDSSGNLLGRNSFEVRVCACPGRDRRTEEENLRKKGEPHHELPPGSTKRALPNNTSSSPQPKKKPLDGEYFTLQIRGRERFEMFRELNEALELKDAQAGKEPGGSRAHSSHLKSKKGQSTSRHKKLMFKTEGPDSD
Heat shock factor protein 1 (Homo sapiens), sequence (Q00613 whole entry, looked up): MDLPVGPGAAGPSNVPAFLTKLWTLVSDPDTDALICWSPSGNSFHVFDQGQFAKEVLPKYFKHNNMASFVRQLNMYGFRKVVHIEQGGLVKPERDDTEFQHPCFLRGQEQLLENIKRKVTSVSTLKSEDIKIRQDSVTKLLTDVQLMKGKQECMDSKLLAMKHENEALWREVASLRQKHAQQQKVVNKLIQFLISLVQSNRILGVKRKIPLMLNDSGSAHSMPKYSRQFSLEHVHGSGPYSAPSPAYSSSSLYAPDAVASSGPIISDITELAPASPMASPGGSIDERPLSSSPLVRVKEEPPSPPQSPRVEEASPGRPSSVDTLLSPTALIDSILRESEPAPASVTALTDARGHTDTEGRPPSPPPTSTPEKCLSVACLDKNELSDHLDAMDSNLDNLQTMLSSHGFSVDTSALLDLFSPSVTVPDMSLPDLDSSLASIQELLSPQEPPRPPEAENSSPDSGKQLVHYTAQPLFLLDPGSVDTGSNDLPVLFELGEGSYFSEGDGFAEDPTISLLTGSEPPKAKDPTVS
X-box-binding protein 1 (Homo sapiens), sequence (P17861 whole entry, looked up, the tested form may be a part): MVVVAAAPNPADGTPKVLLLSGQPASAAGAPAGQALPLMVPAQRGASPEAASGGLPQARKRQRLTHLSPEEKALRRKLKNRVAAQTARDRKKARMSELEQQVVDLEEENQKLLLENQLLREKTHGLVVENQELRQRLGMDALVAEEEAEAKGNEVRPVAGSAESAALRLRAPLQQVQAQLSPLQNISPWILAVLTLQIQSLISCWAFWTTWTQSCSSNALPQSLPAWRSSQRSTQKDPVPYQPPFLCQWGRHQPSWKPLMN
Signal transducer and activator of transcription 3 (Homo sapiens), sequence (P40763 whole entry, looked up): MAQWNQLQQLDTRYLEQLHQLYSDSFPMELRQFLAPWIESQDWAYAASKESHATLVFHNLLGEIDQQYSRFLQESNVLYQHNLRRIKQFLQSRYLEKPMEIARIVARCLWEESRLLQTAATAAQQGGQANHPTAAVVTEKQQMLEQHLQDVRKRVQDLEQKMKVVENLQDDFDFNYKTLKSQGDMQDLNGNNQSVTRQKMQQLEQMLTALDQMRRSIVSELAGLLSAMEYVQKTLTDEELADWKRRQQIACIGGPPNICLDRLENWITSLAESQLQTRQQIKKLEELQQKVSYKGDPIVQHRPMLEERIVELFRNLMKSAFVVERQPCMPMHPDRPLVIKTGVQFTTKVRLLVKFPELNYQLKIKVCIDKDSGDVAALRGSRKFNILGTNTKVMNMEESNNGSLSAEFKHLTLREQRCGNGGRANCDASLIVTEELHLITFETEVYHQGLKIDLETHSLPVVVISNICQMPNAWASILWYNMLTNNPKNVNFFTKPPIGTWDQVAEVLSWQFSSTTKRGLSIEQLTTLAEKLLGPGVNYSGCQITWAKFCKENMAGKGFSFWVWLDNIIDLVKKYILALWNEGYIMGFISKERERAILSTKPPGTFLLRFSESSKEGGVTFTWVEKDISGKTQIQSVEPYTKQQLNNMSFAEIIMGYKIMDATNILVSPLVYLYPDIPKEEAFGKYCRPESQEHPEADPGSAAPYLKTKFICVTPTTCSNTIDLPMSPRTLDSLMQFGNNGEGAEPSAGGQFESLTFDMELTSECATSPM

Consider `CC[N+](=O)[O-]`, for which the outcome in experiment [1], in experiment [2], in experiment [3], in experiment [4], in experiment [5] and in experiment [6] was inactive. In addition, the result in experiment [7], in experiment [8], in experiment [9], in [10], in experiment [11] and in [12] was inactive. In addition, the outcome in experiment [13], in [14], in experiment [15], in experiment [16] and in [17] was inactive.

Turning to `Nc1ccc([N+](=O)[O-])cc1N`, the molecule was classed as inactive in experiment [1], in [18], in experiment [2], in experiment [3], in experiment [4] and in experiment [5]. The call in experiment [19], in experiment [6], in [7], in [8], in experiment [9] and in [10] was inactive. The molecule was called inactive in [11], in experiment [12], in [13], in experiment [16] and in [17]. In experiment [15], the AC50 is 7.53 µM (active).

Take `CC(Cc1ccc(C(C)(C)C)cc1)CN1C[C@@H](C)O[C@@H](C)C1` (stereo not given in full): the AC50 in experiment [1] is 38.6 µM (active); in experiment [14], 21 µM (active); in experiment [15], 35.9 µM (active). The call in [2], in experiment [3], in experiment [4], in experiment [5], in [19] and in experiment [20] was inactive. Also, the call in [6], in [7], in experiment [8], in [10], in experiment [11] and in experiment [12] was inactive. Also, the call in [13], in [16] and in experiment [17] was inactive.

Turning to `[Cl][Sb]([Cl])[Cl]`, the molecule was called inactive in experiment [1], in experiment [2], in experiment [3], in experiment [5], in experiment [19] and in [20]. For the same molecule, the outcome in experiment [7], in experiment [8], in [11], in experiment [12] and in [16] was inactive. Besides, the AC50 in experiment [4] was 169 µM (active); in experiment [6] it was 186 µM (active); in experiment [10] it was 143 µM (active); in experiment [13], 175 µM (active); in experiment [15], 1.72 µM (active); in [17], 180 µM (active).

For the origin of these results see PubChem BioAssay (EPA / NIEHS).
